From PubChem BioAssay
SARS PLpro yeast: blocks SARS-CoV papain-like protease in a yeast assay. S. cerevisiae expressing SARS-CoV PLpro, growth rescue. Potency, µM (doses to about 32.9 µM), inactives show top-dose activity, positive = growth rescue, most hits filed as activators. 0.19% of 330,000 active. AID 485353; calls by dose curve; note: potency is the fitted concentration of half-maximal effect; 0% is about no effect; nearly all actives have a fitted effect of over 55% in size
HCMV inh: human cytomegalovirus inhibition; 4.5% of 410,000 active; AID 1259415; activity change, negative = inhibition, % at 57.5 µM; HFF cells, HCMV-luciferase reporter, 72 h; hits give low values; in the data active = activity change below about -60%; inconclusive = no clear call, values can overlap the other calls; inactive = above about -39%; note: % is set by controls: 0 for no effect and ±100 for the full control effect
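Screen run at 2 compound doses on HFFs infected with reporter HCMV, MOI 1 PFU/cell. Luciferase activity from cell lysates at 72 h post infection gave inhibition relative to buffer-only and Salinomycin wells.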
FMDV inh: antivirals against foot and mouth disease virus; AID 1159524; Potency, µM (top dose mostly 57.9 µM), without a hit: at the top dose activity change, negative = inhibition, most hits filed as inhibitors; FMDV antiviral cell-based qHTS; 1.2% of 410,000 active; calls by dose curve; tested in HEK293T cells; note: read-out not given here; potency is the fitted concentration of half-maximal effect; % is set by controls: 0 for no effect and ±100 for the full control effect; nearly all actives have a fitted effect of over 45% in size
Marburg entry inh: inhibitors of Marburg virus binding or cell entry | 1.8% of 300,000 active | Marburg virus pseudotyped entry inhibition, cell reporter | Potency, µM (doses to about 37.8 µM), for inactives: at the top dose activity change, negative = inhibition, usual class: inhibitors; calls by dose curve; tested in HEK293 cells; note: potency is the fitted concentration of half-maximal effect; % is set by controls: 0 for no effect and ±100 for the full control effect
Lassa entry inh: blocks Lassa virus binding to or entry into cells. 1.2% of 300,000 active. Lassa virus pseudotype entry inhibition, cell reporter. Potency, µM (series often up to 37.9 µM), without a hit: at the top dose activity change, negative = inhibition, usual class: inhibitors; calls by dose curve; tested in HEK293 cells; note: potency is the fitted concentration of half-maximal effect; % is set by controls: 0 for no effect and ±100 for the full control effect; nearly all actives have a fitted effect of over 50% in size
HCV inh: blocks hepatitis C virus | Huh7.5.1 HCVcc-Cre infection, luciferase reporter, 44 h | Potency, µM (series often up to 41.8 µM), for the others: top-dose activity change, negative = inhibition, most hits filed as inhibitors | 3.4% of 340,000 active | AID 651820; active = well fitted inhibition curve with a large enough effect; inconclusive = small, poorly fitted or top-dose-only effect, or another doubt; inactive = no such curve, though single readings can be large or run the other way; note: potency is the fitted concentration of half-maximal effect; % is set by controls: 0 for no effect and ±100 for the full control effect
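Cells (1,000/well) were plated 4 h before compound, then infected with HCVcc-Cre virus (~0.5 moi). After 44 h further culture, infection was read as luciferase luminescence following a 15 min substrate incubation at room temperature.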
Numbers without * were called inactive; ? = inconclusive; . = no result shown; + = active, no number; ! = a repeat was not active; [ ] = remark or other dose. Most compounds without a hit are left out; they make up all but 8% or so of the library.

SMILES	SARS PLpro yeast	HCMV inh	FMDV inh	Marburg entry inh	Lassa entry inh	HCV inh
O=C(CN1CCCC1)Nc1nc(-c2ccc3c(c2)CCN3C(=O)c2ccccc2F)cs1	-0.7%	.	3.0%	?	?	10µM*
O=C(CNc1cc(S(=O)(=O)N2CCCC2)ccc1OCC(F)(F)F)Nc1cccc(C(F)(F)F)c1	-7.6%	-68.6*	?	?	?	11.2µM*
COC(=O)c1cc(OC)c(OC)cc1NCC(=O)Nc1cccc(C(F)(F)F)c1	-15.7%	?	?	10.3µM*	-11.0%	?
Cc1ccc(C2=NC(c3ccccc3)=Nc3ccc(Cl)cc3N2)cc1	.	-3.7	6.2%	?	-13.8%[46.1 µM]	.
Cc1ccccc1Sc1ccc([N+](=O)[O-])cn1	.	-1.9	-22.2%	.	.	-22.1%
COCc1ccc(O)c2ncccc12	-35.4%	-94.1*	-28.6%	?	?	5.62µM*
COc1cccc(C(=O)Nc2ccc3ccccc3c2)c1	-11.5%	13.3	-49.2%	?	?	?
CCN1CCN(Cc2ccc(NC(=O)c3ccc(C)c(NC(=O)N4CCNC4=O)c3)cc2C(F)(F)F)CC1	-7.7%	-94.2*!	-21.4%	.	.	?
Cc1cc2oc(=O)cc(CN(C)Cc3ccccc3)c2cc1C(C)C	-6.4%	-32.4	-23.6%	?	-3.1%	8.91µM*
CC(=O)Oc1ccc(C2C3=C(CC(C)(C)CC3=O)Nc3cc4c(cc32)OCCO4)cc1 (stereo not given)	0.0%	-5.4	-6.9%	.	.	15.9%
CCOC(=O)c1cccn1C1C(=O)N(Cc2ccc(C(F)(F)F)cc2)c2ccccc21 (stereo not given)	.	-5.3	.	.	.	.
Cn1c(Cc2ccccc2)nc2cnc(Nc3cccc(C(F)(F)F)c3)cc21	.	13.7	.	.	.	.
O=C(/C=C\Nc1ccc2c(c1)OCO2)c1ccc(Cl)s1	-0.4%	70.0	?	?	?	2.4%
Cc1ccnc(NC(=O)C2CCC(CNc3c(N4CCCC4)c(=O)c3=O)CC2)c1 (stereo not given)	5.9%	-75.2*	9.9%	0.5%	.	14.6%
C/C(=N\NC(=O)c1ccc(NS(=O)(=O)c2cccs2)cc1)c1ccc(C(C)(C)C)cc1	-22.1%	14.9	-20.9%	?	?	7.08µM*
Cc1cc(C(=O)CN2C(=O)c3ccccc3C2=O)c(C)n1Cc1cccs1	5.6%	-27.3	-7.2%	6.51µM*	-48.2%[14.3 µM]	-17.8%
CCN(CC)S(=O)(=O)c1ccc(/C=C/C(=O)Nc2ccc(Br)cc2F)cc1	8.8%	-73.0*	5.01µM*	6.51µM*	1.58µM*	2µM*
Cc1ccnc(NC(=S)NC(=O)c2ccco2)c1	1.9%	64.5	62.9%	?	?	6.4%
CN1CCN(C(=O)c2cnn3c(C(F)(F)F)cc(-c4cccs4)nc23)CC1	10.4%	1.8	-13.9%	4.8%	7.3%	19.8%
CCCC(=O)N1CCCC1(C)C(=O)Nc1ccc(OC(F)F)cc1 (stereo not given)	.	14.2	-12.8%	.	.	.
Cn1c(-c2ccc(S(=O)(=O)N3CCCC3)cc2)csc1=Nc1ccc(Cl)c(Cl)c1	.	-61.9*	0.0%	.	?	.
O=C(c1ccccc1)N1CCc2cc(CNS(=O)(=O)c3ccc(Cl)s3)ccc21	.	-70.3*	-15.3%	.	-17.2%[46.1 µM]	.
CN(C)/C=C/C(=O)c1ccc2noc(-c3ccccc3)c2c1	-2.6%	-62.7*	-5.5%	5.2%[46.1 µM]	-13.9%[46.1 µM]	?
COc1ccc(N(CC(=O)N2CCc3ccccc3C2)S(=O)(=O)c2ccc(C)cc2)cc1Cl	.	-17.5	33.2%	-11.8%[46.1 µM]	?	.
Cc1ccc(S(=O)(=O)n2cccc2/C=C/[N+](=O)[O-])cc1	.	-97.7*	15.8µM*	.	.	.
COc1ccc(CCNC(=O)CCCCC(=O)NCCc2ccc(OC)cc2)cc1	-0.2%	-16.9	2.2%	.	.	8.4%
CC(C)C(=O)NC(=S)Nc1ccc(CN2CCOCC2)cc1	0.5%	-8.6	13.4%	.	.	11.6%
O=C(N/N=C/c1cccc([N+](=O)[O-])c1)C1CC1c1ccccc1 (stereo not given)	24.5%	-10.4	-0.7%	?	2.24µM*	-15.3%
